Results taken from the supplement of paper PMC11732987, “Enantioselective OTUD7B fragment discovery through chemoproteomics screening and high-throughput optimisation” (Communications Chemistry, 2025).

Experiments:
Assay in all cases: log2 ratio of Biotin-Ahx-Ub-VS probe labelling (fragment/DMSO); higher = less target engagement (more negative = stronger competition), active = hit call of the paper (q ≤ 0.05, log2 ratio ≤ -1)
Conditions in all cases: compound concentration: 200 uM; treatment time: 3 h
USP34 = USP34 (UniProt Q70CQ2)
Summary of the method: (§1)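 Labelling with Biotin-Ahx-Ub-VS (0.5 µM final, 1 h) followed a 3 h triplicate treatment of HEK293T lysate (495 µg per sample, Tris/CHAPS/IGEPAL buffer with protease inhibitors) with fragment at 200 µM or vehicle. Labelled DUBs were NeutrAvidin-enriched, digested with LysC and trypsin, and run by diaPASEF LC-MS/MS. The values, average log2 fragment/vehicle ratios by unpaired t-test, come from global-median-normalised Spectronaut label-free quantities. Proteins with ≥2 unique peptides were used.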

USP36 = molecular target: T1, USP36 (UniProt Q9P275)
T1 sequence (whole entry): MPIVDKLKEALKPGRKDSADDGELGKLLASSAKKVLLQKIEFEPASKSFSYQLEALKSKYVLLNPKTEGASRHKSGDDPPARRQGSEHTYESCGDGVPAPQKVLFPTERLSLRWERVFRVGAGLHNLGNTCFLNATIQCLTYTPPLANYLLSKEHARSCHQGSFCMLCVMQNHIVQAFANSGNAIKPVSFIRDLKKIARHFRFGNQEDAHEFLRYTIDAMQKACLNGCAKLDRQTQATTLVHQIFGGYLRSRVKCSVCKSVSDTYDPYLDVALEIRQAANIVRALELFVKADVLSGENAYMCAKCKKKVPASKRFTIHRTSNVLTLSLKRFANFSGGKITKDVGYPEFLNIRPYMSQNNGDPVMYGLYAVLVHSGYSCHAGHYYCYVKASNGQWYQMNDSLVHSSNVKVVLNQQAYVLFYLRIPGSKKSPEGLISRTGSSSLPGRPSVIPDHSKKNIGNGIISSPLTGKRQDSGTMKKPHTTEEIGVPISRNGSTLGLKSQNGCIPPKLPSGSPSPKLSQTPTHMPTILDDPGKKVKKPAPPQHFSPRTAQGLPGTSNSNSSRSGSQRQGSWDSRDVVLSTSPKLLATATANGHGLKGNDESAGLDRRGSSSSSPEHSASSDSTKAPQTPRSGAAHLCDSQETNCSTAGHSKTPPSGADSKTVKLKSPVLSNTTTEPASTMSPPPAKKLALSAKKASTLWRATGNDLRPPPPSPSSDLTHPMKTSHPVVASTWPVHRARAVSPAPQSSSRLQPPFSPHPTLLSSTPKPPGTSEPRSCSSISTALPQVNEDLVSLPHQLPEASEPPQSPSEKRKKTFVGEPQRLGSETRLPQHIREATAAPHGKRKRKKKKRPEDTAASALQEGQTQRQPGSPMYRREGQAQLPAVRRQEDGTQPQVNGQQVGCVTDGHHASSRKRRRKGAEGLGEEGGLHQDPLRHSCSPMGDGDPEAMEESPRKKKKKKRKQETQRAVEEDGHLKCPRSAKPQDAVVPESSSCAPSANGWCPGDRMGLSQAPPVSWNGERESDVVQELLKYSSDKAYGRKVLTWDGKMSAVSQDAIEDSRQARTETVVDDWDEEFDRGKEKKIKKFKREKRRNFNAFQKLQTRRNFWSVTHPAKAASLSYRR
Summary of the method: as §1

USP38 = molecular target: T2, USP38 (UniProt Q8NB14)
T2 sequence (whole entry): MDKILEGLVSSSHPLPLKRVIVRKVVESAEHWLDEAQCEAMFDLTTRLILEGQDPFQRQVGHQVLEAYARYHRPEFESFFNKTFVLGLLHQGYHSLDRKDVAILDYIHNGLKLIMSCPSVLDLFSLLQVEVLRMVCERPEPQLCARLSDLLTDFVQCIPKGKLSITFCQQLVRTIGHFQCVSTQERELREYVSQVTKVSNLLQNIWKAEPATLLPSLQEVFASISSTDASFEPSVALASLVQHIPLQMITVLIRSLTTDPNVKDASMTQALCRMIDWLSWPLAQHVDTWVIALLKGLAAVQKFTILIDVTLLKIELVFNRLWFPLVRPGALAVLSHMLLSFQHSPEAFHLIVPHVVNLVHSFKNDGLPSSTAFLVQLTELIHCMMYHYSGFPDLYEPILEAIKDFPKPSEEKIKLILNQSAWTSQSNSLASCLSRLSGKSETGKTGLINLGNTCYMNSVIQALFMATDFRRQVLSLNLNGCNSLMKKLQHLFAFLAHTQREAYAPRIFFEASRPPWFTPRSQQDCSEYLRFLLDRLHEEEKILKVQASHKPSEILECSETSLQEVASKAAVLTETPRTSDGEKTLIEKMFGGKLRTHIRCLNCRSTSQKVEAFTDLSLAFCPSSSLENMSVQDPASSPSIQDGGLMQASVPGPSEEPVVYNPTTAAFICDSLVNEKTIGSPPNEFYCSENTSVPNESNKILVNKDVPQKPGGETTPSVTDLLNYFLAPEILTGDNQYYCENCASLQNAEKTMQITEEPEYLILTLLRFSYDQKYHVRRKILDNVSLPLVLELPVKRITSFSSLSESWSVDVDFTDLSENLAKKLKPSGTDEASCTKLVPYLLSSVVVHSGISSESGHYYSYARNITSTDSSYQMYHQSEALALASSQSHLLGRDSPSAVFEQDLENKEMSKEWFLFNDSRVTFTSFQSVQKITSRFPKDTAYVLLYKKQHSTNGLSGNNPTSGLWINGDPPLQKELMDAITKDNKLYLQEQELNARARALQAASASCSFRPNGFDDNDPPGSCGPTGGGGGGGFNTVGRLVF
Summary of the method: as §1

USP39 = molecular target: T3, USP39 (UniProt Q53GS9)
T3 sequence (whole entry): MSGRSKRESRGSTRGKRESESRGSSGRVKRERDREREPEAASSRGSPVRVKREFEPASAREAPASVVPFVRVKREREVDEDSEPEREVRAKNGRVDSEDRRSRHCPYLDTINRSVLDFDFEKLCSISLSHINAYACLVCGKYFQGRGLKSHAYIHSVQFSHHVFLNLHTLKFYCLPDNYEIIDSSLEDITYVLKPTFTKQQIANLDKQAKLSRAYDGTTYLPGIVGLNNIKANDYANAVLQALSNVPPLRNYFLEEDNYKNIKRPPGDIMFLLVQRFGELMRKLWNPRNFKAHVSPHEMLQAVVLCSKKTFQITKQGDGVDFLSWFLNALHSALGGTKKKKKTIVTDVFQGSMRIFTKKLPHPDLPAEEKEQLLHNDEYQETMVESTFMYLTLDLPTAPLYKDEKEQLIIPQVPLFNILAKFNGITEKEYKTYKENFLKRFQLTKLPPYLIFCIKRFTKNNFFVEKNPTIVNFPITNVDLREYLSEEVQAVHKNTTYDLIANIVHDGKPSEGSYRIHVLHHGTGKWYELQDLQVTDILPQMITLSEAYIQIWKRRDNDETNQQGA
Summary of the method: as §1

USP4 = molecular target: T4, USP4 (UniProt Q13107)
T4 sequence (whole entry): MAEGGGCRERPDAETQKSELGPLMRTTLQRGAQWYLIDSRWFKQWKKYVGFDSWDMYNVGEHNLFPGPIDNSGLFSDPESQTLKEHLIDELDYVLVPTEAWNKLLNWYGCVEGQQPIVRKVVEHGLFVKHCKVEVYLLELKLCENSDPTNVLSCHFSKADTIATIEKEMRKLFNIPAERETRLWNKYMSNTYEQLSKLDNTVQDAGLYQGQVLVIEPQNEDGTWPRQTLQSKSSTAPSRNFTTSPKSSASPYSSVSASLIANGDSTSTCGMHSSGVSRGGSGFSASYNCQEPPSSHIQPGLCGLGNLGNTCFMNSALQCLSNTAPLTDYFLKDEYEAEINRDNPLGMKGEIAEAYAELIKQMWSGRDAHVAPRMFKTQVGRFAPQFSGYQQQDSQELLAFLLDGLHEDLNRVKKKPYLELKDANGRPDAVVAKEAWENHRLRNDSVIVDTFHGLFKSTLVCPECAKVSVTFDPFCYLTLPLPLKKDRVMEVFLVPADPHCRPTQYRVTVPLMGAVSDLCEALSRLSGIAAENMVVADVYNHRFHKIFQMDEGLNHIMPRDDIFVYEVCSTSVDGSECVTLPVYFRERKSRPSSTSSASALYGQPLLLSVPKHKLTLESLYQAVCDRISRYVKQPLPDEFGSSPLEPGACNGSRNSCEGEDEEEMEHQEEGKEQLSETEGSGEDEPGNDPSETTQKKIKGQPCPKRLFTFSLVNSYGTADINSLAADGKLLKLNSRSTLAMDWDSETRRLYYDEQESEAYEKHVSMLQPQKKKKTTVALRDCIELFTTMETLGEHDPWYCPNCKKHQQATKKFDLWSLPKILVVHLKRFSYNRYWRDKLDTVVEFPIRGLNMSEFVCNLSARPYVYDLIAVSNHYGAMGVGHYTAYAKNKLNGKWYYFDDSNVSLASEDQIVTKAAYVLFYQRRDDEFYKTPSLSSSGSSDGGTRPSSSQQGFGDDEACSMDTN
Summary of the method: as §1

Measured: log2 ratio of Biotin-Ahx-Ub-VS probe labelling

Chain of USP34 (Q70CQ2 whole entry, the tested form may be a part): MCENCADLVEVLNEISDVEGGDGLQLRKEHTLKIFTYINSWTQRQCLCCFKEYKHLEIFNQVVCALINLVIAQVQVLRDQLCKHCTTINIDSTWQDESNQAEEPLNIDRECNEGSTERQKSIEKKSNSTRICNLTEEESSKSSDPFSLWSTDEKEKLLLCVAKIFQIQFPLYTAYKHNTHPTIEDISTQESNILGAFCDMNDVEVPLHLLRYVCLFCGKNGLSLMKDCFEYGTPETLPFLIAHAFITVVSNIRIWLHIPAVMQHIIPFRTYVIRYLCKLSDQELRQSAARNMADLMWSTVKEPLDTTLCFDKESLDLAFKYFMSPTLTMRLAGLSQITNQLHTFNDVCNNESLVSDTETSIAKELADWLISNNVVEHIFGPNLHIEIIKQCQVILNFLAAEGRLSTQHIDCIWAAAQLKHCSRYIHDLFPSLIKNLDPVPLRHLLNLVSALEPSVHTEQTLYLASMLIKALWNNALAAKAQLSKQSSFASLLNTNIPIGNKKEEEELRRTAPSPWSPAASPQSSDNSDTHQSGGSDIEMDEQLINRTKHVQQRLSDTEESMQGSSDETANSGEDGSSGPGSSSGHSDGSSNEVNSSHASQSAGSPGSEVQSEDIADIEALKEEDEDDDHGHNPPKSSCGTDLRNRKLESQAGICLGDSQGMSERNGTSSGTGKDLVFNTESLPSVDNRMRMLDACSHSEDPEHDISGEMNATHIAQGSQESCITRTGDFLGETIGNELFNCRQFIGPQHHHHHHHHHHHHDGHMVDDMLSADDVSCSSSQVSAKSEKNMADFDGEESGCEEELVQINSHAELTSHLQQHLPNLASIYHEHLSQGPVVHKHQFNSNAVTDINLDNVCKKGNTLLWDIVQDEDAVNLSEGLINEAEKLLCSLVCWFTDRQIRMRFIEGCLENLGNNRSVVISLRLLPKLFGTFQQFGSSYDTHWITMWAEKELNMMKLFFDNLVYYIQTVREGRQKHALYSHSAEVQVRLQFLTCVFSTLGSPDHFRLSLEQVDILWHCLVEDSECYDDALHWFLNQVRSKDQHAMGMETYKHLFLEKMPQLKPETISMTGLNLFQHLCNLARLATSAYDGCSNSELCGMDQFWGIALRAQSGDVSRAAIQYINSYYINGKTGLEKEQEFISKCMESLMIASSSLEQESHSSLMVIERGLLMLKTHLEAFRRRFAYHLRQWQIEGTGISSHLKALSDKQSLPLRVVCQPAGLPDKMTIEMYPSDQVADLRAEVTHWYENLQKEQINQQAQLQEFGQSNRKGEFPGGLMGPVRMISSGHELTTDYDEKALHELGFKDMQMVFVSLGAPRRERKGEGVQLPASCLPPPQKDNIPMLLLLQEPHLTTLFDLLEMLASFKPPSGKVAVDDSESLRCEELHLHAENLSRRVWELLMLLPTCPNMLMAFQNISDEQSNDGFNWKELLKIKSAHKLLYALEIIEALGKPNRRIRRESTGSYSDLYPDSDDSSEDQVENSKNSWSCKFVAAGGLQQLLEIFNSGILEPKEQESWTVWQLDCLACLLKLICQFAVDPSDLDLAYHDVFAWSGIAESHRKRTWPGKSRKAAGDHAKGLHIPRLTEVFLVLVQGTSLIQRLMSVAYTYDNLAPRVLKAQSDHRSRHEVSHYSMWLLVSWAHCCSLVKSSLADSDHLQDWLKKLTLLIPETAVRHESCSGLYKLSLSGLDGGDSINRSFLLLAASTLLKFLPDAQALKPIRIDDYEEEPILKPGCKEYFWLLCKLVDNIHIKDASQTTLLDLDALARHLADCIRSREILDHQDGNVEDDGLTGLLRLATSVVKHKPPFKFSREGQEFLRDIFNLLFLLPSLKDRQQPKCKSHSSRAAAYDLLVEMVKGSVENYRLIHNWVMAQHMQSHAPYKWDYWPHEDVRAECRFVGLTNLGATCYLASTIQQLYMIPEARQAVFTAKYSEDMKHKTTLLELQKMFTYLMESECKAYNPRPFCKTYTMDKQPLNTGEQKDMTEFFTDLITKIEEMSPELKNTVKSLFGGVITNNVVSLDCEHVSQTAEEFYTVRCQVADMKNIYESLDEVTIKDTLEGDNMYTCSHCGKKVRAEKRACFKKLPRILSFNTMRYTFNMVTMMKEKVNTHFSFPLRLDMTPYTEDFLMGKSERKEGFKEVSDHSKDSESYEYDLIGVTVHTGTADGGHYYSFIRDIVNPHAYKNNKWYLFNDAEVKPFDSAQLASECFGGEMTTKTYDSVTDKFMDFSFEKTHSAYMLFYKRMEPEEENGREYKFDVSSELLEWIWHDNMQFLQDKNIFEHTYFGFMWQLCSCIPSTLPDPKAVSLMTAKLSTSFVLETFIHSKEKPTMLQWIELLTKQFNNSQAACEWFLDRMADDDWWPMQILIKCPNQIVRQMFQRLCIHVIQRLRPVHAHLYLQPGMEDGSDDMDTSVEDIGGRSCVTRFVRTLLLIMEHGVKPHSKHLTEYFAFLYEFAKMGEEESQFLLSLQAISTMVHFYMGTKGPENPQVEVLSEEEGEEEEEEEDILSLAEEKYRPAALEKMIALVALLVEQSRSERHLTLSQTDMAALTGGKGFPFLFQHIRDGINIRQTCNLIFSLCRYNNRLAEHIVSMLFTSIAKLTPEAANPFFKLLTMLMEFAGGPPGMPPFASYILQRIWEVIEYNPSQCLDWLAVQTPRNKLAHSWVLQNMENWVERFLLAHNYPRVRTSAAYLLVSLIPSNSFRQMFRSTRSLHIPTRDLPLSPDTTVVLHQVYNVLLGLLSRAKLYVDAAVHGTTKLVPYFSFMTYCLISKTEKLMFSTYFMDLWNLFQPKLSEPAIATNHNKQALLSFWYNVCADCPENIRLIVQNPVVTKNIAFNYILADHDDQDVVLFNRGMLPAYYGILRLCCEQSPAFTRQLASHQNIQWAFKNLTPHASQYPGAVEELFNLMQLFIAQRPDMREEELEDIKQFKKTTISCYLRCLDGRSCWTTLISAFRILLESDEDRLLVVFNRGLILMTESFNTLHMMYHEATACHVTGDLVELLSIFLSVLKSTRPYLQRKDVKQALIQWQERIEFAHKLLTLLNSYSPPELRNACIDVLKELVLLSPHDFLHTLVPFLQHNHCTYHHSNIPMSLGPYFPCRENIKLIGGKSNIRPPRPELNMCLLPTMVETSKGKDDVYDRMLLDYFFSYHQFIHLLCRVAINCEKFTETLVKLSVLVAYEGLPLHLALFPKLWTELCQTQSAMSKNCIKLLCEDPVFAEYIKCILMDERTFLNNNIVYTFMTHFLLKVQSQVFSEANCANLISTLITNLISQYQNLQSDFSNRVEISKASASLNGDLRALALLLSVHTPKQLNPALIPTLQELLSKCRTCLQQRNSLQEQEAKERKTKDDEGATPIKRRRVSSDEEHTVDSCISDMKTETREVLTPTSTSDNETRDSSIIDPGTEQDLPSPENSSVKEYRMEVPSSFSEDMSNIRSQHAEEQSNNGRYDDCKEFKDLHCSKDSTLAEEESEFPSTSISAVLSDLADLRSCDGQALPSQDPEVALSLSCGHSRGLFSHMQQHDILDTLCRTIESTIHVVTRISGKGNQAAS

Cl.O=C(CCl)N1CCC(n2nc3ccccc3n2)CC1
inactive: USP34 -0.257 | USP36 0.0455 | USP38 -0.223 | USP39 -0.0437 | USP4 -0.443
